ERG-DNA inh = inhibitors of human ERG Ets domain-DNA interaction; fluorescence polarization, His-ERG Ets domain / labelled DNA; AID 624246; Potency, µM (highest dose often 76.9 µM), inactives show at the highest dose FP activity, negative = inhibition, hits mostly inhibitors; actives 0.028% (n = 370,000); P11308; active = well fitted inhibition curve with a large enough effect in the polarisation, with a control signal flat; inconclusive = small, poorly fitted or top-dose-only effect, or effect the other way, or a change in a side signal; inactive = no such curve, though single readings can be large or run the other way; the % refers to the polarisation;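 also: polarization taken with two DNA probes labelled with fluorescein and Texas red; % of control where 0% means no effect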
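His-tagged ERG Ets domain (1 uM in the protein solution; 300mM KCl, 50mM Tris-HCl, 1mM EDTA, 1mM DTT, pH 7.5) received compound, then a probe mix of 5 nM fluorescein-DNA and 100nM Texas-615-DNA. Fluorescence polarization was read for both dyes.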
USP2a block = blocks human ubiquitin-specific protease USP2a; O75604; USP2 core, Ub-CHOP2 coupled fluorogenic reporter, 485/531; Potency, µM (series often up to 38.3 µM), inactives show at the highest dose activity change, negative = inhibition, actives largely listed as inhibitors; actives 0.01% (n = 330,000); AID 463254;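 also: plate controls were DMSO wells for no effect and full inhibition by NEM control for full effect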
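Cell-free coupled assay: 10nM USP2 core preincubated 30min RT with compound in Tris-HCl pH 8.0/CaCl2/CHAPS buffer, then 25nM Ub-CHOP2 and 25nM reporter substrate; fluorescence (Ex 485/Em 531) read after 60min RT, normalized to NEM inhibition, concentration-response curves fitted.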
RGS4 inh = inhibitors of human regulator of G protein signaling 4; actives 0.039% (n = 390,000); AID 504845; Potency, µM (doses to about 114 µM), inactives show at the highest dose activity change, negative = inhibition, hits mostly inhibitors; Transcreener GDP fluorescence polarization, RGS4-accelerated GTP hydrolysis; also: % is scaled to controls: 0 for no effect and ±100 for the full control effect; nearly all actives have a fitted effect of over 75% in size
Target sequence (P49798 whole entry, looked up): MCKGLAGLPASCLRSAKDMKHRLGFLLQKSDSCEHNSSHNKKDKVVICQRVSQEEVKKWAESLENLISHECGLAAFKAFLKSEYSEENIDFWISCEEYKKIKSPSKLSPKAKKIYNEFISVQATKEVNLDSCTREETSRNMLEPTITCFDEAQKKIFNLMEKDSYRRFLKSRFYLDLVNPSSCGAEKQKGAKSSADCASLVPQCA
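MLSMR compounds (23 nl, pin-transferred) preincubated 10 min at room temperature with a 500nM (2x) first reagent, then RGS4 at 900nM (2x) plus Transcreener GDP mix added; fluorescence polarization (620/688 nm) read before and after 90 min at 30 °C.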
Eya2 phos inh = inhibitors of human Eya2 phosphatase activity | O00167 | recombinant Eya2, OMFP fluorescence dephosphorylation (OMFP is methylfluorescein phosphate) | Potency, µM (titrated, usually from 76.9 µM), inactives show at the top dose activity, negative = inhibition, usual class: inhibitors | actives 0.006% (n = 330,000); also: % is scaled to controls: 0 for no effect and ±100 for the full control effect
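Eya2 protein (added as 0.2 uM solution) was preincubated with compound for 10 min at ambient temperature in 50 mM HEPES pH 7.5, 50 mM NaCl, 5 uM MgCl2, 0.05% BSA, 1 mM DTT. OMFP (added at 50 uM) then reacted 10 min; fluorescence read at 485/525 nm.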
An asterisk follows results filed as active; ? = inconclusive; · = no result shown; ! = not active in a repeat; [ ] = another dose, or the depositor's remark. Only some compounds are listed: those with a hit (about 0.08% of all), similar ones and a draw of the others. Unless noted, calls follow the shape of the dose curve; as a rule, active = well fitted curve in the direction sought with a large enough effect; inconclusive = small, poorly fitted or top-dose-only effect, or another doubt; inactive = no such curve, though single readings can be large; an effect the other way counts as inactive or inconclusive. Potency is read from the fitted curve at half-maximal effect.

SMILES | ERG-DNA inh | USP2a block | RGS4 inh | Eya2 phos inh
COc1ccc(S(=O)(=O)NCc2ccc3c(c2)cc(C)n3C)cc1 | 35µM* | 4% | -9% | 14%
CCC(NC(C)C)C(O)c1ccc(O)c(O)c1 (centres undefined) | -8% | 5% | ? | 1%
NC(=S)NCCC[C@H](N)C(=O)O | · | · | 11µM*! | 3%
O=C(CCc1ccc(O)cc1)c1c(O)cc(O)cc1O | 10% | 4% | 19µM*! | -3%
CSc1nc(N)c2ncn([C@@H]3O[C@H](COP(=O)(O)OP(=O)(O)O)C(O)[C@H]3O)c2n1 (some centres undefined) | · | · | 0.53µM* | 2%
Cc1onc(-c2ccccc2Cl)c1C(=O)NCCn1c(C)cc2ccccc21 | 32µM* | 3% | -8% | -2%
CCCCC/C=C\C/C=C\CCCCCCCC(N)=O | · | · | 24µM* | ·
CCCCCCCCCCCCCCCC[N+](C)(C)CCN(Cc1ccc(OC)cc1)c1ncccn1 | -7% | 10µM* | -4% | ?
CC[n+]1c(C)cc2c(sc3ccccc32)c1C | -2% | 4% | -11% | -1%
Nc1cccc(N2C(=O)c3cccc4c(N)ccc(c34)C2=O)c1 | ? | ? | -1% | ?
Cc1cc(N)c2ccccc2[n+]1CCCCCCCCCC[n+]1c(C)cc(N)c2ccccc21 | · | · | 24µM* | 1%
CC(C)(C)C(=O)Nc1ccc2c(c1)C(=O)C(=O)c1ccccc1-2 | · | · | -42% | ·
CCCCCCC/C=C\CCCCCCCCC(=O)O | · | · | 24µM* | -2%
CCS(=O)(=O)NCc1ccc2c(c1)cc(C)n2C | 1% | 0% | -3% | 2%
CC(=O)NCCn1c(C)cc2ccccc21 | -29% | 1% | -17% | 1%
COc1cc(C2Nc3ccccc3C(=O)N2Cc2ccco2)cc(OC)c1OC (centres undefined) | · | · | 8% | ·
C#CCOCCOCCOCCNc1nc(N2CCN(C(=O)CCCCCCCCCCNC(=O)[C@H](CCCCN)n3cc(C[C@@H](C)CC)nn3)CC2)nc(N2CCN(C(=O)CCCCCCCCCCNC(=O)[C@H](CCCN=C(N)N)n3cc(C[C@@H](C)CC)nn3)CC2)n1 | 26% | 10µM* | ? | ?
Nc1ncnc2c1ncn2[C@@H]1O[C@H](COP(=O)(O)OP(=O)(O)OP(=O)(O)O)[C@@H](O)[C@H]1O | -10% | 0% | -104% | 2%
O=C(N/N=C/c1cccs1)c1cccc2cc[nH]c12 | 2% | 2% | -20% | 25µM*
COc1cc(OC)c2c(c1)OC(c1ccccc1)CC2=O (centres undefined) | · | · | 5.3µM* | ·
O=C(Nc1ccc([N+](=O)[O-])cc1Cl)c1ccccc1O | · | · | 27% | ·
CCc1ccc(CN2CCCC(C(=O)Nc3ccccc3-c3ccc(OC)cc3)C2)o1 (centres undefined) | 32µM* | 4% | -22% | 0%
O=C(N[C@@H](Cc1ccccc1)C(=O)CCl)OCc1ccccc1 | 9% | 2% | 3.4µM* | -6%
CCOc1ccccc1C(=O)NC1CC2CCCC(C1)N2Cc1nnnn1Cc1ccco1 (centres undefined) | -8% | 3% | 54% | -1%
NC(CO)C(=O)NNCc1ccc(O)c(O)c1O (centres undefined) | ? | 8% | 9.5µM* | 1%
SMILES | ERG-DNA inh | USP2a block | RGS4 inh | Eya2 phos inh
NC1(C(=O)O)CCc2cc(P(=O)(O)O)ccc21 (centres undefined) | · | · | 38µM* | ·
O=C(N[C@@H](Cc1ccccc1)C(=O)N[C@@H](Cc1ccccc1)C(=O)O)OCc1ccccc1 | -4% | -4% | 0% | -24%
CCCNC(=O)COC(=O)c1cc(SC)ccc1Cl | 4% | 2% | 21% | 12%
CCc1ccc2[nH]c(=O)c(CN(Cc3cccnc3)Cc3nnnn3Cc3ccccc3)cc2c1 | · | · | 9% | ·
CCOc1ccccc1C(=O)NC1CC2CCCC(C1)N2C1CC1 (centres undefined) | 5% | 10µM* | 1% | 18%
O=C(Nc1c(Cl)cc([N+](=O)[O-])cc1Cl)c1cc(Cl)cc(Cl)c1O | · | · | -8% | ·
Cc1ccc(S(=O)(=O)N(C)CCCN(C)c2nc(-c3cccs3)nc3ccccc23)cc1 | · | · | 20% | ·
O=S(=O)(Nc1cccc2cccnc12)c1cccs1 | · | · | -3% | ·
O=C(Cc1ccccc1)Nc1nc2ccc(Cl)cc2c2nc(-c3ccco3)nn12 | · | · | 38µM* | ·
CN=c1nc(-c2ccccc2)n(-c2ccccc2)s1 | -9% | 1% | 3.8µM* | 2%
